High-throughput results from PubChem.
CSC inhib: cancer stem cell inhibition. cancer stem cell-like cells viability, luminescence. inhibition, % at 7.5 µM. AID 2717. actives 1.1% (n = 300,000); in the data active means inhibition above about 75%; inconclusive means no clear call, values can overlap the other calls; tested in HMLE shEcad cells
Beta cell apopt: blocks beta cell apoptosis. actives 0.8% (n = 300,000). AID 435005. protection from apoptosis, % (concentration not given with the values). INS-1E cytokine-induced death, ATP luminescence, 48 h; percent of positive-control rescue, neutral wells zero;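 active means Every replicate reaches about 75%, or at least half do and their mean reaches it too, limit read from the data; inconclusive means At least half of replicates reach the limit but their mean does not; inactive means Under half of replicates reach the limit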;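 further: 0% = cytokine-treated negative control wells and 100% = positive control rescue; higher means more ATP so stronger rescue from cytokine killing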
Jurkat NFkB inh: lowers PMA/ionomycin-induced NF-kB signal in Jurkat cells; inhibition, % at 4 µM; actives 0.53% (n = 330,000); PMA/ionomycin-induced NF-kB luciferase reporter, luminescence; in the data active means inhibition above about 50%
697 NFkB inh: lowers PMA/ionomycin-induced NF-kB signal in 697 B cells; 697 B-cell NF-kB luciferase reporter, 16 h; inhibition, % at 4 µM; actives 0.33% (n = 330,000); AID 435022; in the data active means inhibition above about 35%
Mdm2-MdmX inh: disrupts the human Mdm2-MdmX interaction | O15151+Q00987 | SaOS-2 split-luciferase Mdm2/MdmX complementation, luminescence | inhibition, % at 8 µM | actives 3% (n = 330,000) | AID 485346;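 active means inhibition of at least 50% at 8 µM in the primary screen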
Target sequence (O15151 whole entry, looked up): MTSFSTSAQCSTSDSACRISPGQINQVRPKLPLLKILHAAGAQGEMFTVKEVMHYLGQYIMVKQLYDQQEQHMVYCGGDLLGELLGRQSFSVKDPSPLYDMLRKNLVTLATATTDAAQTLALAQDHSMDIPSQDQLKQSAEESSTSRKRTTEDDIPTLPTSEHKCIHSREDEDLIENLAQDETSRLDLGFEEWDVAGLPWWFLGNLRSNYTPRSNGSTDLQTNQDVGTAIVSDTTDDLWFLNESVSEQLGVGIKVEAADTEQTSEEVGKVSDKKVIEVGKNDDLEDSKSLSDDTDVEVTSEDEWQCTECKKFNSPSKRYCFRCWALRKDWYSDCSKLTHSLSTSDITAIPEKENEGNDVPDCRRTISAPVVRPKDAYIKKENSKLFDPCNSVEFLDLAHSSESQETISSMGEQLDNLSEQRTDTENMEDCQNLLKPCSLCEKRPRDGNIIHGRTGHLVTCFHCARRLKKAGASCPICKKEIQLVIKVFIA
Target sequence (Q00987 whole entry, looked up): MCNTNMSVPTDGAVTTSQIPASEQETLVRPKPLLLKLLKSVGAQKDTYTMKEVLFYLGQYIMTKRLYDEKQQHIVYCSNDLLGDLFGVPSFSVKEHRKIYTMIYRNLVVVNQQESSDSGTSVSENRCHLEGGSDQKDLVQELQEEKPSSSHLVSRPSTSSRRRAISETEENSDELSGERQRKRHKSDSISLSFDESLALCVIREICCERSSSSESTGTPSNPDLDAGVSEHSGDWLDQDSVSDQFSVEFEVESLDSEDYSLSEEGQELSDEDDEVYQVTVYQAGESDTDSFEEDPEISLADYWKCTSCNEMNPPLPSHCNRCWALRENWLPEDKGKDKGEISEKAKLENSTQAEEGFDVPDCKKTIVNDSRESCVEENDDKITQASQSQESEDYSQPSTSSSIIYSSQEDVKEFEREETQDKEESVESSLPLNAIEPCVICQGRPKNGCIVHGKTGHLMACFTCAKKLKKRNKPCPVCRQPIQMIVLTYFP
Gli-Sufu block: Gli-Sufu pathway antagonism. Sufu-KO-LIGHT fibroblasts, Gli luciferase reporter luminescence. inhibition, % at 5 µM. actives 0.74% (n = 340,000). AID 588413;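 active means inhibition above about 55%, limit read from the data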;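 further: 0% = DMSO-treated cells and 100% = wells with medium but no cells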
Mdm2-MdmX conf: confirmation of human Mdm2/MdmX interaction inhibitors | inhibition, % at 8 µM | Mdm2-MdmX binding, luminescent assay | actives 55% (n = 10,000) | shares compounds with Mdm2-MdmX inh | AID 489028; in the data active means inhibition above about 40%
FLuc counter: inhibits full-length luciferase, flagging false Mdm2/MdmX hits; shares compounds with Mdm2-MdmX inh; actives 77% (n = 6,200); SaOS-2 full-length luciferase counterscreen, luminescence; inhibition, % at 8 µM;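 active means mean inhibition at 8 µM reaching about 37%, which flags the compound as non-specific, limit read from the data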;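 further: p53-null SaOS-2 cells with luciferase driven by a doxycycline-inducible promoter; compound on cells about two nights before reading with doxycycline added after day one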
* marks the source's active call; other numbers are inactive results; ? = inconclusive; . = no result shown. In the library only some 4.5% were active in any assay of this set; here they are far more common.

SMILES	CSC inhib	Beta cell apopt	Jurkat NFkB inh	697 NFkB inh	Mdm2-MdmX inh	Gli-Sufu block	Mdm2-MdmX conf	FLuc counter
CCc1ccc2nc(N=C(N)N)nc(C)c2c1	17	15	11	14	59*	-16	42*	82*
O=C(Nc1ccc(-c2nc3ccccc3[nH]2)cc1)c1ccco1	20	8	-135	-101	-164	-1	.	.
COc1ccc(C(=O)N2CCN(c3ncnc4c(-c5ccccc5)nsc34)CC2)cc1	.	.	.	.	.	13	.	.
CC(C)(C)C1N=C(c2ccc3ccccc3c2)OC1=O (stereo not given)	-11	-3	11	4	15	-6	.	.
CC(=O)N(Cc1ccc(F)cc1)C1=C(NCCc2ccccc2)C(=O)c2ccccc2C1=O	-9	106*	16	7	80*	75*	85*	52*
CSCCC(=O)N1CCC(n2nccc2NC(=O)CCCc2ccccc2)CC1	17	-1	-11	-9	-23	10	.	.
Cc1c(C(=O)Nc2nc(-c3ccccn3)cs2)oc2ccccc12	109*	84*	-1	1	67*	-14	64*	47*
CN(Cc1c(F)cccc1Cl)C(=O)c1cccc(S(=O)(=O)N2CCN(Cc3ccccc3)CC2)c1	.	.	.	.	.	8	.	.
CN(C)CCCN(C(=O)c1ccc(C(=O)c2ccccc2)cc1)c1nc2cc3c(cc2s1)OCCO3	-29	0	-76	-22	53*	9	39	87*
CCN(Cc1ccccc1)S(=O)(=O)c1ccc(C(=O)N(CCCN(C)C)c2nc3cc4c(cc3s2)OCO4)cc1	-19	-5	2	-28	73*	29	16	.
CC(C)c1ccc(C(=O)NC(=S)Nc2ccc3[nH]c(=O)[nH]c3c2)cc1	-4	1	-2	18	38	2	.	.
COc1ccc(NS(=O)(=O)c2ccc3ccccc3c2)c2ncccc12	.	39	19	5	92*	24	88*	37*
Cc1cc(C(F)(F)F)n2ncc(-c3ccc(F)cc3)c2n1	11	.	-8	17	8	-1	.	.
N#Cc1sc2nc3c(c(-c4ccco4)c2c1N)CCCC3	-8	6	6	-24	-30	-2	.	.
O=C(NCC1COc2ccccc2O1)c1ccc(NC(=O)C(c2ccccc2)c2ccccc2)cc1 (stereo not given)	12	21	-5	-24	63*	10	45*	55*
NC(=O)C1(c2ccccc2)OC1c1ccccc1 (stereo not given)	-4	-2	3	23	10	-30	.	.
Clc1ccc(SCc2cc(-c3ccccc3)on2)cc1	3	4	-1	29	22	-11	.	.
Oc1ccc(-c2nc(-c3ccc(F)cc3)c(-c3ccncc3)[nH]2)cc1	.	.	-27	3	79*	22	39	75*
COc1ccc(NC(=O)COC(=O)Cn2cnc3ccccc32)cc1	-15	-3	-1	13	12	-4	.	.
COc1cc(NC(=O)C2CC(c3c(F)cccc3Cl)=NO2)c(OC)cc1Cl (stereo not given)	-1	.	0	2	1	-1	.	.
C=CCN(CC=C)S(=O)(=O)c1ccc2nc(NC(=O)C(C)C)sc2c1	66	22	27	-46	59*	0	60*	52*
COc1ccc(C(NC(C)=O)c2cc(Cl)c3cccnc3c2O)cc1OC (stereo not given)	2	95*	4	-20	68*	21	76*	40*
O=[N+]([O-])c1c(Nc2cccc(O)c2)cc(Cl)c2nonc12	69	34	16	-12	100*	-2	100*	51*
CC(=O)Nc1ccc(Nc2ccc3c4c(cc(=O)n3C)-c3ccccc3C(=O)c24)cc1	6	18	-9	14	59*	25	30	.
CCN(C[C@H]1N[C@@](CC)(C(=O)OC)[C@H]2C(=O)N(Cc3ccccc3)C(=O)[C@@H]12)S(=O)(=O)c1ccc(-c2ccccc2)cc1	.	9	10	7	80*	-3	79*	34
Cc1ccc2nsnc2c1NC(=O)c1ccc(-c2cc(Cl)ccc2Cl)o1	-18	47	10	8	60*	2	23	.
